In PubChem BioAssay (EPA / NIEHS):
Calls of active or inactive are those of the source. Rule for the calls: active = hit-call score of the fitted dose curve at least 0.9, where 1 is the maximum; inactive = score below 0.9.

Key:
[1] = biological target: Transcription factor E2F1 (Homo sapiens) (UniProt Q01094); experiment: ATG_E2F_CIS: Attagene CIS-FACTORIAL HepG2 Assay for human E2F Transcription Factor 1 (AID 2282935); details: HepG2 Attagene cis-reporter, E2F reporter RNA transcripts; actives raise or lower the signal
Summary of the method: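 Transient MRTU transfection of HepG2; 24 h compound exposure; RNA → oligo(dT) RT → PCR → FAM label → HpaI cut → CE fluorescence. Gain/loss of signal fit against DMSO.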

[2] = ATG_E_Box_CIS: Attagene CIS-FACTORIAL HepG2 Assay for human Enhancer Box (E-box) (AID 2282936); details: HepG2 E-box cis-reporter transcription, actives raise or lower the signal
Summary of the method: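 Transiently transfected HepG2, endogenous TF-driven reporters, 24 h dosing. Readout: RT-PCR plus capillary electrophoresis of fluorescent reporter fragments. Gain or loss of signal fitted bidirectionally against DMSO baseline.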

[3] = ATG_EGR_CIS: Attagene CIS-FACTORIAL HepG2 Assay for human Early Growth Response 1 (EGR1) (AID 2282938); details: HepG2 Attagene CIS-FACTORIAL EGR reporter mRNA; actives raise or lower the signal
Summary of the method: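 Fluorescent capillary-electrophoresis signal of reporter cDNA fragments serves as read-out. HepG2 cells bear transiently transfected cis-promoter reporter units and are exposed 24 h; gain- or loss-of-signal is fitted against DMSO.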

[4] = ATG_M_19_CIS: Attagene CIS-FACTORIAL HepG2 Assay for M19 Transcription Factor (Internal Marker) (AID 2282939); details: HepG2 Attagene CIS-FACTORIAL M19 internal marker reporter; actives raise or lower the signal
Summary of the method: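 Internal marker readout, fitted in both directions against DMSO, from HepG2 cells carrying transfected cis-element reporter constructs; RT-PCR and capillary electrophoresis of reporter mRNA after 24 h exposure.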

[5] = ATG_ERE_CIS: Attagene CIS-FACTORIAL HepG2 Assay for Estrogen Response Element (ERE) (AID 2282940); details: HepG2 ERE cis-reporter, Attagene RNA transcript; actives raise or lower the signal
Summary of the method: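 After 24 h compound treatment, RNA from transfected HepG2 cells was reverse-transcribed, reporter cDNA PCR-amplified, FAM-labelled, HpaI-cut and resolved by capillary electrophoresis. ERE-driven cis reporter transcripts reflect endogenous factors; gain or loss scored against DMSO.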

[6] = ATG_Ets_CIS: Attagene CIS-FACTORIAL HepG2 Assay for human Erythroblast Transformation Specific (ETS) (AID 2282941); details: HepG2 ETS cis-reporter transcription, actives raise or lower the signal
Summary of the method: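 RT-PCR/capillary electrophoresis fluorescence read-out of reporter mRNA; HepG2 transient multi-reporter transfection; 24 h compound exposure; gain or loss of signal fitted bidirectionally relative to DMSO.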

[7] = biological target: Hepatocyte nuclear factor 3-beta (Homo sapiens) (UniProt Q9Y261); experiment: ATG_FoxA2_CIS: Attagene CIS-FACTORIAL HepG2 Assay for human Forkhead box A2 (FOXA2) (AID 2282942); details: HepG2 cis-reporter transcription factor activity, 24 h; actives raise or lower the signal
Summary of the method: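 Fluorescence signal of reporter cDNA fragments, separated by capillary electrophoresis, reflects endogenous transcription factor activity in transfected HepG2 after 24 h. Both increases and decreases fitted against DMSO.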

[8] = ATG_FoxO_CIS: Attagene CIS-FACTORIAL HepG2 Assay for human Forkhead box O (FoxO) (AID 2282943); details: HepG2 Attagene cis-reporter, FoxO element, mRNA; actives raise or lower the signal
Summary of the method: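 Read-out: fluorescence of 6-FAM-labelled reporter cDNA fragments resolved by capillary electrophoresis. Transiently transfected HepG2 cells were dosed for 24 h; activity fitted in both directions relative to DMSO controls.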

[9] = ATG_GATA_CIS: Attagene CIS-FACTORIAL HepG2 Assay for human GATA Binding Protein (AID 2282944); details: HepG2 GATA cis-element reporter, Attagene multiplex mRNA; actives raise or lower the signal
Summary of the method: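 Reporter transcripts from a GATA cis-regulated unit, among multiplexed reporters in transfected HepG2 cells, were measured by RT-PCR with capillary electrophoresis after 24 h dosing. Induction or loss scored relative to DMSO.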

[10] = ATG_GLI_CIS: Attagene CIS-FACTORIAL HepG2 Assay for human Zinc Finger Protein GLI1 (AID 2282945); details: HepG2, Attagene cis-factorial reporter mRNA, GLI element; actives raise or lower the signal
Summary of the method: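 Transiently transfected HepG2 cells report endogenous transcription factor activity via cis-element-driven reporter units. After 24 h compound exposure, reporter mRNA was measured by RT-PCR with capillary electrophoresis; bidirectional fitting against DMSO baseline.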

[11] = ATG_GRE_CIS: Attagene CIS-FACTORIAL HepG2 Assay for human Glucocorticoid Response Elements (GRE) (AID 2282947); details: HepG2 GRE cis-reporter, Attagene multiplex mRNA; actives raise or lower the signal
Summary of the method: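 Read-out: fluorescent reporter-transcript fragments separated by capillary electrophoresis after RT-PCR. Transiently transfected HepG2 cells carrying cis-element-driven reporter units were dosed for 24 h; gain or loss of signal fitted against DMSO control.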

[12] = ATG_ISRE_CIS: Attagene CIS-FACTORIAL HepG2 Assay for human Interferon Regulatory Factor 1 (IRF1) binding to an Interferon-Stimulated Response Element (ISRE) (AID 2282948); details: HepG2 ISRE cis-reporter (Attagene), mRNA transcription readout; actives raise or lower the signal
Summary of the method: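 Read-out: fluorescent RT-PCR products resolved by capillary electrophoresis, reporting endogenous transcription factor activity via ISRE-driven reporter mRNA in transfected HepG2 cells dosed for 24 h; gain or loss fitted relative to DMSO.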

[13] = ATG_M_32_CIS: Attagene CIS-FACTORIAL HepG2 Assay for M32 Transcription Factor (Internal Marker) (AID 2282949); details: HepG2 Attagene cis-factorial M32 reporter, mRNA; actives raise or lower the signal;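 note: background control marker of the multiplexed CIS panel rather than a real target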
Summary of the method: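 Transient MRTU transfection of HepG2; 24 h compound treatment; TriZol RNA, oligo(dT) RT, reporter PCR, 6-FAM primer extension, HpaI cut, CE. Gain/loss of signal vs DMSO.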

[14] = ATG_M_06_CIS: Attagene CIS-FACTORIAL HepG2 Assay for M06 Transcription Factor (Internal Marker) (AID 2282950); details: HepG2 Attagene CIS-FACTORIAL M06 internal marker reporter; actives raise or lower the signal
Summary of the method: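 Serves as a background control readout. Transfected HepG2 exposed to compounds for 24 h, then reporter transcripts quantified by fluorescent RT-PCR and capillary electrophoresis. Both directions fitted against DMSO baseline.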

[15] = biological target: Hypoxia-inducible factor 1-alpha (Homo sapiens) (UniProt Q16665); experiment: ATG_HIF1a_CIS: Attagene CIS-FACTORIAL HepG2 Assay for human Hypoxia Inducible Factor 1 (HIF1A) (AID 2282951); details: HepG2 Attagene cis-factorial HIF1a reporter transcription; actives raise or lower the signal
Summary of the method: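 Endogenous-TF cis reporter readout, human HepG2 cells, 24 h incubation; mRNA detected via RT-PCR and capillary electrophoresis fluorescence; DMSO-normalised bidirectional fitting.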

[16] = biological target: Hepatocyte nuclear factor 6 (Homo sapiens) (UniProt Q9UBC0); experiment: ATG_HNF6_CIS: Attagene CIS-FACTORIAL HepG2 Assay for human Hepatocyte Nuclear Factor 6 (HNF6) (AID 2282952); details: HepG2 Attagene cis-factorial HNF6 reporter transcription; actives raise or lower the signal
Summary of the method: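 Readout: fluorescent reporter-transcript fragments resolved by capillary electrophoresis after RT-PCR, reflecting endogenous factor activity in transfected HepG2. Exposure 24 h. Gain or loss of signal fitted bidirectionally against DMSO.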

[17] = ATG_MRE_CIS: Attagene CIS-FACTORIAL HepG2 Assay for human Metal Responsive Element (MRE) (AID 2282954); details: HepG2 MRE cis-reporter transcription, Attagene multiplex; actives raise or lower the signal
Summary of the method: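 RT-PCR/capillary electrophoresis readout of reporter mRNA, 24 h post-dosing, in HepG2 cells transfected with multiplexed cis-regulated reporter constructs. Gain or loss of signal fitted bidirectionally against DMSO baseline.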

[18] = biological target: Heat shock factor protein 1 (Homo sapiens) (UniProt Q00613); experiment: ATG_HSE_CIS: Attagene CIS-FACTORIAL HepG2 Assay for human Heat Shock Transcription Factor 1 (HSE) (AID 2282953); details: HepG2 HSE cis-reporter, Attagene RNA transcription; actives raise or lower the signal
Summary of the method: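 Endogenous transcription factor activity in transiently transfected HepG2, read as reporter mRNA by RT-PCR with fluorescent capillary electrophoresis after 24 h. Gain or loss of signal fitted versus DMSO baseline.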

Measured: AC50

Sequence of Hypoxia-inducible factor 1-alpha (Homo sapiens) (Q16665 whole entry, looked up): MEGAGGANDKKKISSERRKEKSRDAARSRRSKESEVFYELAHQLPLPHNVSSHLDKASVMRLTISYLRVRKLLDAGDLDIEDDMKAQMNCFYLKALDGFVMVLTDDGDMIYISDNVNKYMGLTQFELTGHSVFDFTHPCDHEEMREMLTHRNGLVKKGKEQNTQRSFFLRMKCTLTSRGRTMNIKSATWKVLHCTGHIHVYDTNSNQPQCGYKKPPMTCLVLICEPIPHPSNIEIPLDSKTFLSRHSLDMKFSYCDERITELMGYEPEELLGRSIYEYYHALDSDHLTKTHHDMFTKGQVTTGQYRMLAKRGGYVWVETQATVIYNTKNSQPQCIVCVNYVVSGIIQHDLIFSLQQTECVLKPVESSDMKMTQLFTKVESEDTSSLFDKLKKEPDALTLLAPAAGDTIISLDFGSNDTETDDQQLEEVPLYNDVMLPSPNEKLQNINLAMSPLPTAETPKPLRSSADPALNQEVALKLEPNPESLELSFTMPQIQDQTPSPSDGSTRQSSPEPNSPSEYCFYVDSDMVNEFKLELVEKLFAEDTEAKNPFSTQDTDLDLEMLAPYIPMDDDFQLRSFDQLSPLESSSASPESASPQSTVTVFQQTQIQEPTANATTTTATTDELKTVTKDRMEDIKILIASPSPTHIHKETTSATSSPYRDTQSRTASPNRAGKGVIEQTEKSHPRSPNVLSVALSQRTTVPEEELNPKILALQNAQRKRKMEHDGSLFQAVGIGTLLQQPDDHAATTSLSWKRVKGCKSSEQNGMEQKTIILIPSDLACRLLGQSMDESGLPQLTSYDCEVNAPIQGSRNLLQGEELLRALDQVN
Sequence of Transcription factor E2F1 (Homo sapiens) (Q01094 whole entry, looked up): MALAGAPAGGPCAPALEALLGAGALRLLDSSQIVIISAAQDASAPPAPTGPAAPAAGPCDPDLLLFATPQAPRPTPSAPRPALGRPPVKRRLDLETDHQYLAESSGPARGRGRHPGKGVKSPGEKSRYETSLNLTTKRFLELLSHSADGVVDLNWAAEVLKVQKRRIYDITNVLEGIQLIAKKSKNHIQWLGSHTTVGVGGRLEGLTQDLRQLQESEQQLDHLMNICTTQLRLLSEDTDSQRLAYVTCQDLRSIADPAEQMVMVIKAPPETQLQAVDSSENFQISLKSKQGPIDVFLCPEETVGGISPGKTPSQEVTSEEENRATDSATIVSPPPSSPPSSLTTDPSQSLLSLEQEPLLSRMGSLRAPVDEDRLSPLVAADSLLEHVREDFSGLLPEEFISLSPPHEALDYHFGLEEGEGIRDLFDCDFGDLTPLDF
Sequence of Hepatocyte nuclear factor 3-beta (Homo sapiens) (Q9Y261 whole entry, looked up, the tested form may be a part): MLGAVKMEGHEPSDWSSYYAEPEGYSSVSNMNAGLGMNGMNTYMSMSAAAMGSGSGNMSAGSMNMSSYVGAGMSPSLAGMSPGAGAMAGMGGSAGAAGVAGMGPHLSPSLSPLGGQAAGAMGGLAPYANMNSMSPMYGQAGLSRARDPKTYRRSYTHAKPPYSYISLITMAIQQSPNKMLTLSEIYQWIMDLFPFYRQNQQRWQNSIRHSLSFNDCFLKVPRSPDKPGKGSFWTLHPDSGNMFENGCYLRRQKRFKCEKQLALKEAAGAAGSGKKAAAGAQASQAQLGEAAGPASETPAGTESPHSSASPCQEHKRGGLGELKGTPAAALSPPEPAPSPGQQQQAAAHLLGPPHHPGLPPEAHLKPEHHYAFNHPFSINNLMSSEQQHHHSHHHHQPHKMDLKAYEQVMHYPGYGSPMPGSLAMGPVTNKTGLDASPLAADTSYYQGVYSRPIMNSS
Sequence of Heat shock factor protein 1 (Homo sapiens) (Q00613 whole entry, looked up): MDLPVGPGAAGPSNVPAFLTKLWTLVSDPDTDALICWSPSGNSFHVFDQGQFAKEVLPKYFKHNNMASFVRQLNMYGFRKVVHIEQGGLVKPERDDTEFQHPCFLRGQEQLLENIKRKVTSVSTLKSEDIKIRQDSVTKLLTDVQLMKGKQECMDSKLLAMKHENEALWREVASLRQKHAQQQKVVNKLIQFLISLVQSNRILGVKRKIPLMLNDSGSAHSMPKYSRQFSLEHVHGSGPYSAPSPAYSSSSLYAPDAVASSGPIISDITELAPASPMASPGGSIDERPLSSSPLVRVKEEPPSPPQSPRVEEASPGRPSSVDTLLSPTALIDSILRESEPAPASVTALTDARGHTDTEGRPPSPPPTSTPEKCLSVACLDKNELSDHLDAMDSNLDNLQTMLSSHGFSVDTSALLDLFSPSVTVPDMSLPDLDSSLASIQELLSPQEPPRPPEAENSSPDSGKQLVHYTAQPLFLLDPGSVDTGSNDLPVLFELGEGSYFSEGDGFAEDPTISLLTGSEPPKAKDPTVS
Sequence of Hepatocyte nuclear factor 6 (Homo sapiens) (Q9UBC0 whole entry, looked up, the tested form may be a part): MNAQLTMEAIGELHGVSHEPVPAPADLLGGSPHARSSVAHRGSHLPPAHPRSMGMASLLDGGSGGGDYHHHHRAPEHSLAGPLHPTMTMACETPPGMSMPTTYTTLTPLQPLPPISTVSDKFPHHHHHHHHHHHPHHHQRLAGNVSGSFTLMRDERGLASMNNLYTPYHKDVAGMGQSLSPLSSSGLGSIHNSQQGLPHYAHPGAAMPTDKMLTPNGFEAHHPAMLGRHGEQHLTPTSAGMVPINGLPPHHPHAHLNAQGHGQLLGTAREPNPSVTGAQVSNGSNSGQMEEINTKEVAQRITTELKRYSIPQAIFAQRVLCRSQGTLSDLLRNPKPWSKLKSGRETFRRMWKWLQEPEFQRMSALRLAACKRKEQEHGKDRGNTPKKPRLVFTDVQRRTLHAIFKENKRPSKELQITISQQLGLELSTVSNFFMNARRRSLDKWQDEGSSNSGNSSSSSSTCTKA

CCOS(=O)(=O)OCC
inactive: [1] | [2] | [3] | [4] | [5] | [6] | [7] | [8] | [9] | [10] | [11] | [12] | [13] | [14] | [15] | [16] | [17]

CSC(C)(C)C=NO
inactive: [1] | [2] | [3] | [4] | [5] | [6] | [7] | [8] | [10] | [11] | [12] | [13] | [14] | [15] | [16] | [18] | [17]

Cc1ccc(O)cc1C
active: [5] 160 µM
inactive: [1] | [2] | [4] | [6] | [7] | [8] | [9] | [10] | [12] | [13] | [14] | [15] | [18] | [17]
